Assay results: PubChem BioAssay (NCI)
Compounds without any hit were thinned out: in the full panel of roughly 79,000, 15% have a hit. Active and inactive are the calls of the source. Cut-off read from the data, not from the text of the source: active = growth inhibition above about 70%; inactive = the rest.

How the values were obtained:
[1] = NCI Yeast Anticancer Drug Screen. Data for the rad52 strain (AID 147);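 note: 0% = growth of vehicle-treated control cultures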; conditions: S. cerevisiae rad52 mutant growth inhibition, active compounds read high
In short: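 Growth of repair-deficient yeast cells was compared between compound-treated and vehicle-treated cultures to give percent inhibition.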

[2] = NCI Yeast Anticancer Drug Screen. Data for the wt1 strain (AID 149);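 note: 0% = growth of vehicle-treated wt1 cultures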; conditions: S. cerevisiae wt1 strain (SPY 50644) growth inhibition, active compounds read high
In short: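 Compounds are added to wt1 yeast cultures. Growth is then measured. Inhibition is expressed relative to vehicle-treated controls.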

[3] = NCI Yeast Anticancer Drug Screen. Data for the rad50EPP+ strain (AID 151);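 note: 0% = growth of vehicle-treated control cultures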; conditions: S. cerevisiae rad50 mutant strain, active compounds read high
In short: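 Measured: growth inhibition of rad50EPP+ yeast. Reference: vehicle-treated controls. Screen uses strains with defined genetic alterations in DNA damage repair or cell cycle control.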

[4] = NCI Yeast Anticancer Drug Screen. Data for the mgt1 strain (AID 153); conditions: S. cerevisiae mgt1 mutant growth inhibition, active compounds read high
In short: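 Compounds were applied to mgt1 mutant yeast, and growth was then compared against vehicle-treated control cultures to give percent inhibition.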

[5] = NCI Yeast Anticancer Drug Screen. Data for the rad50 strain (AID 155);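 note: 0% = growth of vehicle-only cultures of the same strain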; conditions: S. cerevisiae rad50 strain growth inhibition, active compounds read high
In short: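 Inhibition values express reduced yeast growth in compound-treated cultures relative to vehicle-treated controls.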

[6] = NCI Yeast Anticancer Drug Screen. Data for the mec2-1 strain (AID 157); conditions: S. cerevisiae mec2-1 strain, active compounds read high
In short: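 Compounds were applied to mec2-1 yeast cells. Their growth was then compared with that of vehicle-treated cultures to give growth inhibition.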

[7] = NCI Yeast Anticancer Drug Screen. Data for the rad14 strain (AID 159);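 note: 0% = growth of vehicle-treated control cultures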; conditions: S. cerevisiae rad14 strain growth inhibition, active compounds read high
In short: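 A mutant yeast strain defective in DNA damage repair is treated with compound; inhibition of its growth is scored against untreated, vehicle-exposed cultures.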

[8] = NCI Yeast Anticancer Drug Screen. Data for the sgs1 mgt1 strain (AID 161);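 note: 0% = growth of cultures given vehicle only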; conditions: S. cerevisiae sgs1 mgt1 strain, active compounds read high
In short: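 This yeast growth screen uses a strain with defined DNA-repair lesions; compound-treated growth is compared with vehicle-treated growth.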

[9] = NCI Yeast Anticancer Drug Screen. Data for the CLN2oe strain (AID 163);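 note: 0% = growth of vehicle-only control cultures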; conditions: S. cerevisiae CLN2oe strain, active compounds read high
In short: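 Cells of an engineered yeast line with disturbed cell-cycle regulation are treated with compound. Inhibition of growth is then calculated relative to the vehicle-treated reference.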

[10] = NCI Yeast Anticancer Drug Screen. Data for the cln2 rad14 strain (AID 165);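 note: 0% = growth equal to vehicle treated cultures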; conditions: S. cerevisiae cln2 rad14 strain, active compounds read high
In short: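 Strain: cln2 rad14 yeast, altered in cell cycle control and DNA damage repair. Read-out: growth inhibition vs vehicle.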

[11] = NCI Yeast Anticancer Drug Screen. Data for the bub3 strain (AID 167); conditions: S. cerevisiae bub3 mutant strain, active compounds read high
In short: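 Steps: expose the mutant yeast strain to compound; grow alongside vehicle-treated cultures; measure growth; express inhibition against the vehicle cultures.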

[12] = NCI Yeast Anticancer Drug Screen. Data for the mlh1 strain (AID 171);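 note: 0% = growth of vehicle-treated control cultures of the same strain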; conditions: S. cerevisiae mlh1 strain growth inhibition, active compounds read high
In short: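 Test agents were incubated with yeast bearing a defined DNA damage repair or cell cycle control alteration; values are growth inhibition normalised to vehicle-treated cultures.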

[13] = NCI Yeast Anticancer Drug Screen. Data for the mlh1 rad18 strain (AID 175); conditions: S. cerevisiae mlh1 rad18 strain growth inhibition, active compounds read high
In short: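 A repair-deficient yeast strain is exposed to test compound, and growth is scored relative to vehicle-treated controls.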

[14] = NCI Yeast Anticancer Drug Screen. Data for the rad18 strain (AID 177); conditions: S. cerevisiae rad18 mutant growth inhibition, active compounds read high
In short: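 DNA-repair-defective yeast; compound treatment; growth inhibition scored against vehicle.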

[15] = NCI Yeast Anticancer Drug Screen. Data for the sgs1 strain (AID 173);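 note: 0% = growth of vehicle-only control cultures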; conditions: S. cerevisiae sgs1 mutant, active compounds read high
In short: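 Strain with an altered DNA repair or cell cycle pathway exposed to compound. Growth then measured. Value = inhibition versus vehicle control.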

[16] = at 5.0 µM (retest, dose inferred, filed as 0.5)
[17] = at 50.0 µM (retest, dose inferred, filed as 5.0)

Measured: growth inhibition

CSC(=S)Nc1cccc(C)n1
active: [5]; [16] 88% | [5]; [17] 99% | [5]; at 100.0 µM 79% | [6]; [16] 70% | [6]; [17] 99% | [11]; at 100.0 µM 74% | [13]; [17] 99% | [13]; at 50.0 µM 70.1%
inactive: [1]; at 1.2 µM -6% | [1]; at 3.7 µM -5% | [1]; at 11.0 µM -3% | [1]; at 33.0 µM 23% | [1]; at 100.0 µM 63% | [2]; at 1.2 µM -35% | [2]; at 3.7 µM -24% | [2]; at 11.0 µM -25% | [2]; at 33.0 µM -15% | [2]; at 100.0 µM 3% | [3]; at 1.2 µM -15% | [3]; at 3.7 µM -19% | [3]; at 11.0 µM -27% | [3]; at 33.0 µM -24% | [3]; at 100.0 µM 68% | [4]; at 1.2 µM -52% | [4]; at 3.7 µM -29% | [4]; at 11.0 µM -11% | [4]; at 33.0 µM 16% | [4]; at 100.0 µM 59% | [5]; at 1.2 µM -25% | [5]; at 3.7 µM -4% | [5]; at 11.0 µM -11% | [5]; at 33.0 µM 28% | [5]; at 50.0 µM 41.8% | [6]; at 1.2 µM -61% | [6]; at 3.7 µM -61% | [6]; at 11.0 µM -58% | [6]; at 33.0 µM -36% | [6]; at 50.0 µM 31.6% | [6]; at 100.0 µM 34% | [7]; at 1.2 µM -19% | [7]; at 3.7 µM -15% | [7]; at 11.0 µM 9% | [7]; at 33.0 µM 2% | [7]; at 100.0 µM 50% | [8]; [16] -18% | [8]; [17] 29% | [8]; at 50.0 µM 45% | [9]; at 1.2 µM -24% | [9]; at 3.7 µM -8% | [9]; at 11.0 µM -13% | [9]; at 33.0 µM 12% | [9]; at 100.0 µM 24% | [10]; [16] 9% | [10]; [17] 65% | [10]; at 50.0 µM 38.2% | [11]; at 1.2 µM -9% | [11]; at 3.7 µM -16% | [11]; [16] 39% | [11]; at 11.0 µM -3% | [11]; at 33.0 µM 15% | [11]; [17] 63% | [11]; at 50.0 µM 54% | [12]; at 1.2 µM -42% | [12]; at 3.7 µM -40% | [12]; at 11.0 µM -35% | [12]; at 33.0 µM -12% | [12]; at 100.0 µM 66% | [13]; [16] 55% | [14]; at 1.2 µM -20% | [14]; at 3.7 µM -15% | [14]; at 11.0 µM -22% | [14]; at 33.0 µM 9% | [14]; at 100.0 µM 69%

COc1cc2ccc(/C=C\[N+](=O)[O-])cc2cc1OC
inactive: [1]; at 1.2 µM 1% | [1]; at 3.7 µM 13% | [2]; at 1.2 µM -24% | [2]; at 3.7 µM -25% | [2]; at 11.0 µM -37% | [3]; at 1.2 µM 18% | [3]; at 3.7 µM 39% | [4]; at 1.2 µM -18% | [4]; at 3.7 µM -23% | [4]; at 11.0 µM 24% | [5]; at 1.2 µM -5% | [5]; at 3.7 µM 26% | [5]; [16] 44% | [5]; at 11.0 µM 51% | [6]; at 1.2 µM 10% | [6]; at 3.7 µM -34% | [6]; [16] 29% | [6]; at 11.0 µM 38% | [7]; at 1.2 µM -26% | [7]; at 3.7 µM -39% | [7]; at 11.0 µM -18% | [8]; [16] 11% | [9]; at 1.2 µM 12% | [9]; at 3.7 µM 0% | [9]; at 11.0 µM -4% | [10]; [16] -14% | [10]; [17] -25% | [11]; at 1.2 µM -30% | [11]; at 3.7 µM -21% | [11]; [16] 17% | [11]; at 11.0 µM -22% | [11]; [17] 53% | [12]; at 1.2 µM -36% | [12]; at 3.7 µM -36% | [12]; at 11.0 µM 19% | [15]; at 1.2 µM -4% | [15]; at 3.7 µM 16% | [15]; at 11.0 µM 47% | [13]; [16] 45% | [14]; at 1.2 µM -17% | [14]; at 3.7 µM -33% | [14]; at 11.0 µM 18%
active: [1]; at 11.0 µM 70% | [1]; at 33.0 µM 97% | [1]; at 100.0 µM 94% | [2]; at 33.0 µM 98% | [2]; at 100.0 µM 96% | [3]; at 11.0 µM 83% | [3]; at 33.0 µM 98% | [3]; at 100.0 µM 96% | [4]; at 33.0 µM 97% | [4]; at 100.0 µM 95% | [5]; at 33.0 µM 96% | [5]; [17] 99% | [5]; at 50.0 µM 91% | [5]; at 100.0 µM 94% | [6]; at 33.0 µM 97% | [6]; [17] 99% | [6]; at 50.0 µM 90.5% | [6]; at 100.0 µM 95% | [7]; at 33.0 µM 97% | [7]; at 100.0 µM 95% | [8]; [17] 85% | [8]; at 50.0 µM 90.7% | [9]; at 33.0 µM 91% | [9]; at 100.0 µM 95% | [10]; at 50.0 µM 86.1% | [11]; at 33.0 µM 85% | [11]; at 50.0 µM 91.9% | [11]; at 100.0 µM 95% | [12]; at 33.0 µM 98% | [12]; at 100.0 µM 97% | [15]; at 33.0 µM 98% | [15]; at 100.0 µM 97% | [13]; [17] 98% | [13]; at 50.0 µM 92.3% | [14]; at 33.0 µM 97% | [14]; at 100.0 µM 93%
